# Laboratory results taken from PubChem BioAssay (Tox21).
# The source made the active and inactive calls. Calls come from the whole dose curve.
# Target: Androgen receptor (Homo sapiens) (UniProt P10275)
# Assay: qHTS assay to identify small molecule agonists of the androgen receptor (AR) signaling pathway in the presence of an antagonist (AID 1259381); note: nearly all actives have a fitted effect of over 15% in size
# Details: MDA-kb2 MMTV-luciferase, AR agonist + nilutamide, 16 h; series mostly up to 92.4 µM; activation: at the top concentration
# From the text: National Center for Advancing Translational Sciences [NCATS] NIH Chemical Genomics Center [NCGC] U.S. Environmental Protection Agency [EPA] National Institutes of Environmental Health Sciences [NIEHS] National Toxicology Program [NTP] Assay overview: Androgen receptor (AR) is an important member of nuclear receptor family. Its signaling plays a critical role in AR-dependent prostate cancer and other androgen related diseases. Considerable attention has been given in the past decades to develop methods to study and screen for the environmental chemicals that have the potential to interfere with metabolic homeostasis, reproduction, developmental and behavioral functions. Therefore AR binding assay for screening against androgen agonists and antagonists can be used to identify potential endocrine disruptors. MDA-kb2 cells (from ATCC, deposited by Wilson et al.) are human breast carcinoma cells that were stably transfected with a luciferase reporter gene under control of the MMTV promoter that contains response elements for both androgen receptor (AR) and glucocorticoid receptor (GR). This particular screening for measuring luciferase reporter gene activity using MDA-kb2 cells against Tox21 10K library compounds is a confirmation study on agonist mode screening in the presence of AR-antagonist compound (Nilutamide) at 3.0uM final concentration.
# Assay Protocol Summary: MDA-kb2 cells (cells cultured without CO2) were dispensed at 3,000 cells/well in 4uL of culture medium into white wall/solid-bottom 1536-well plates (Corning Life Sciences, Corning, NY) using a Multidrop Combi (Thermo Fisher Scientific Inc., Waltham, MA) dispenser. The assay plates were incubated at 37C and 0% CO2 for 5hr. One uL of 3.0uM (final concentration) Nilutamide or assay buffer was added using two separate tips of Flying Reagent Dispenser (FRD, Aurora Discovery, San Diego, CA). Then 23nL of compounds dissolved in DMSO at 15 concentrations and positive controls were transferred to the assay plates using a Pintool station (Wako, San Diego, CA). The assay plates were incubated at 37C and 0% CO2 for 16hr. For luciferase read, 4uL/well ONE-Glo reagent (Promega Corporation, Madison, WI) was added to each well of the assay plates using FRD. After 30min incubation at room temperature, the luminescence signal was measured using a ViewLux plate reader (PerkinElmer, Shelton, CT).
# % is set by controls: 0 for no effect and ±100 for the full control effect; potency is the fitted concentration of half-maximal effect.
# Chain of Androgen receptor (Homo sapiens) (P10275 whole entry, looked up): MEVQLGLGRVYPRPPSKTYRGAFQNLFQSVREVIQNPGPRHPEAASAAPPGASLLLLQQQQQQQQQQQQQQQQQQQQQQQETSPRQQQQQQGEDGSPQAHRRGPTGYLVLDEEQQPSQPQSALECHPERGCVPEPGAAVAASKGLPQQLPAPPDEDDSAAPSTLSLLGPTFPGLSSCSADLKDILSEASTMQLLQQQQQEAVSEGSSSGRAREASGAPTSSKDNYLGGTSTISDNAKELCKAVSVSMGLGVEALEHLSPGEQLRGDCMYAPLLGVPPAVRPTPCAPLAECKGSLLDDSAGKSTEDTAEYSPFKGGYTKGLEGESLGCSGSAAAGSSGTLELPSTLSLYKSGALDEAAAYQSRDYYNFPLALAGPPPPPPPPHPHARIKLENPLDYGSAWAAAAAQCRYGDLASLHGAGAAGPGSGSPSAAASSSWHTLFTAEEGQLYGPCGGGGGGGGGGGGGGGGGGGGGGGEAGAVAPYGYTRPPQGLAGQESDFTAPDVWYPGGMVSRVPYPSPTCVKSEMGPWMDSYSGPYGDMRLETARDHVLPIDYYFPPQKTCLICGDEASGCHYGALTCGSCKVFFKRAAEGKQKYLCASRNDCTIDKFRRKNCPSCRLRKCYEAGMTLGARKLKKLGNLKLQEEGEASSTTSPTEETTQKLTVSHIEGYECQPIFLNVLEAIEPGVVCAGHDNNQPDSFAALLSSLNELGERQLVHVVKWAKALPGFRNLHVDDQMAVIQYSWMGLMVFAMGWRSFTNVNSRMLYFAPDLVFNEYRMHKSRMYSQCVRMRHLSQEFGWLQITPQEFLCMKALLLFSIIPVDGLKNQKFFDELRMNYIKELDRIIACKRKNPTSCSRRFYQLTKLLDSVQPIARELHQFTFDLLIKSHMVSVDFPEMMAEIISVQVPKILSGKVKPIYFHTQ
Structure (SMILES),activation,Potency
C/C=C/C(=O)OCC(C)C,0.321% (inactive),–
C1=CCCC1,0.705% (inactive),–
CCOC(=O)OC(=O)OCC,0.0443% (inactive),–
C=COCCCC,-0.018% (inactive),–
O=C1OC2(c3ccccc31)c1ccc(O)c(Br)c1Oc1c2ccc(O)c1Br,-3.39% (inactive),–
CN[C@H]1CC[C@@H](c2ccc(Cl)c(Cl)c2)c2ccc(S(N)(=O)=O)cc21,-9.8% (inactive),–
CCOc1nc(F)cc2nc(S(=O)(=O)Nc3c(Cl)cccc3C(=O)OC)nn12,-0.0969% (inactive),–
CCCC(=O)c1cc(O)c(O)cc1O,0.0877% (inactive),–
C=C1CC[C@H]2O[C@]2(C)CC[C@@H]2[C@@H]1CC2(C)C,-0.438% (inactive),–
N#Cc1ccc(C/C(=N/NC(=O)Nc2ccc(OC(F)(F)F)cc2)c2cccc(C(F)(F)F)c2)cc1,-1.36% (inactive),–
Cc1ccc(N=Nc2c(O)ccc3ccccc23)c(C)c1,–,0.335 µM (active)
CC(C)(C)c1ccc(OC2CCCCC2O)cc1 (stereo not given),-6.61% (inactive),–
CC/C=C\C/C=C\C/C=C\CCCCCCCC(=O)OC,-2.1% (inactive),–
Cn1c(=O)[nH]c2ncn(C)c2c1=O,-0.0598% (inactive),–
CN(C[C@@H](CC[N+]12CCC(C3CCCCC3)(CC1)CC2)c1ccc(Cl)c(Cl)c1)C(=O)c1cc(C(F)(F)F)cc(C(F)(F)F)c1,-11.1% (inactive),–
Cc1c[nH]c(=O)[nH]c1=O,0.643% (inactive),–
CCN(CC)c1ccc(C=O)cc1,–,34.4 µM (active)
Brc1cc(Br)cc(Br)c1,0.158% (inactive),–
CC1(C)[C@H](C(=O)OCc2cccc(Oc3ccccc3)c2)[C@@H]1C=C(Cl)Cl,-0.465% (inactive),–
Cc1cc(C)c(O)c(C(C)(C)C)c1,-0.0535% (inactive),–

Structure (SMILES),activation,Potency
CCC1(C)C(=O)N(Cl)C(=O)N1Cl (stereo not given),0.914% (inactive),–
CC(C)(c1ccc(Oc2ccc(N)cc2)cc1)c1ccc(Oc2ccc(N)cc2)cc1,-0.131% (inactive),–
C=CC(=O)OCCOC1C2CCC1C1CC=CC12 (stereo not given),0.68% [at 19 µM] (inactive),–
CC(C=O)c1ccccc1 (stereo not given),12.4% (inactive),–
COc1cc(C(C)C)ccc1C,0.232% [at 19 µM] (inactive),–
c1ccc2c(c1)-c1ccc3ccc4cccc5cc-2c1c3c45,6.49% [at 42.5 µM] (inactive),–
CCc1cccc(C)c1N(C(=O)C(=O)O)C(C)COC (stereo not given),0.032% (inactive),–
[Cl][Sc]([Cl])[Cl],0.469% (inactive),–
CCN(CC)c1ccc2c(c1)Oc1cc(N(CC)CC)ccc1C21OC(=O)c2ccccc21,-0.591% [at 42.5 µM] (inactive),–
CC(C)C(=O)C(C)C,11.9% (inactive),–
Cc1cc(F)ccc1-c1cc(N2CC[C@@H](O)[C@H]2CO)ncc1N(C)C(=O)C(C)(C)c1cc(C(F)(F)F)cc(C(F)(F)F)c1,-8.69% (inactive),–
CCCCCCCCc1ccc(Nc2ccc(CCCCCCCC)cc2)cc1,7.04% [at 42.5 µM] (inactive),–
CCCCNc1ccc(NCCCC)c2c1C(=O)c1ccccc1C2=O,-0.623% [at 19 µM] (inactive),–
CCCCCc1ccc(O)cc1,7.44% (inactive),–
O=[N+]([O-])c1ccc(CO)cc1,12.5% (inactive),–
CCN(CC)c1ccc(C=O)c(O)c1,–,43.3 µM (active)
CCOC=C(C(=O)OCC)C(=O)OCC,-2.23% (inactive),–
O=C1C=CC(=O)N1c1cccc(N2C(=O)C=CC2=O)c1,-7.6% (inactive),–
CCC(=O)OC/C=C(\C)CCC=C(C)C,0.0565% (inactive),–
O=C(O)C[C@H](O)C[C@H](O)/C=C/c1c(C2CC2)nc2ccccc2c1-c1ccc(F)cc1,-0.267% [at 19 µM] (inactive),–
